Laboratory results published in PubChem BioAssay AID651840 (Vanderbilt Specialized Chemistry Center, 2012).
Measured potencies and affinities stand elsewhere. The source made the active and inactive calls.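 Rule for the calls: active = mean concentration giving half inhibition of the glutamate calcium response below 30 µM; inactive = the rest.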

Target: Metabotropic glutamate receptor 3 (Rattus norvegicus) (UniProt P31422)
Assay: inhibitors of rat mGlu3 Galpha15 signaling – TREx293 cells, calcium flux, mGlu3 NAM project, dose response (AID 651840)
Conditions: TREx293 mGlu3/Galpha15, calcium fluorescence, glutamate EC80

Sequence of Metabotropic glutamate receptor 3 (Rattus norvegicus) (P31422 whole entry, looked up): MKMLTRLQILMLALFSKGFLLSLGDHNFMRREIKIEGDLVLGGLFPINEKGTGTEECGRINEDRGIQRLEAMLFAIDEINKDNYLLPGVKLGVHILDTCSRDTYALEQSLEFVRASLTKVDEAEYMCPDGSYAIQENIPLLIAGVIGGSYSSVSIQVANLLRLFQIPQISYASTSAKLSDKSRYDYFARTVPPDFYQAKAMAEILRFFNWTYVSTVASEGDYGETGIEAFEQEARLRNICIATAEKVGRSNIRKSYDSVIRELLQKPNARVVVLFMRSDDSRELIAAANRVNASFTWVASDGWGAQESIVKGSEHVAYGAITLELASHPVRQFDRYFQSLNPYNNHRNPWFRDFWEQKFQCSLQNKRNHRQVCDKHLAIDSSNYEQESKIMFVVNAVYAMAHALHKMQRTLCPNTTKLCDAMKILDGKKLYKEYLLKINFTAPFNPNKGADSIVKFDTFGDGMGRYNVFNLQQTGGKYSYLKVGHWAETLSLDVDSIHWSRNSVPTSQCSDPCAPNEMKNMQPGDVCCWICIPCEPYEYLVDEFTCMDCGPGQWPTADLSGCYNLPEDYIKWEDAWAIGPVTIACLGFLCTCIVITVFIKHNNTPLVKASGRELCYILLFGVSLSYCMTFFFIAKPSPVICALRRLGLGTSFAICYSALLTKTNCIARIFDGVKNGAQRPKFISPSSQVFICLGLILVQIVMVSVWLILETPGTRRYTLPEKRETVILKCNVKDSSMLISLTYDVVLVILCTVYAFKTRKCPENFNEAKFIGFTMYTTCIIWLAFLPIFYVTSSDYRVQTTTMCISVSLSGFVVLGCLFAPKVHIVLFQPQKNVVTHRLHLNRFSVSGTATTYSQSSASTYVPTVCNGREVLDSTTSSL

Compound	outcome
COc1ccc(C#Cc2ccc(C(=O)N3CCCC(O)(c4ccccc4)C3)cc2)cc1 (configuration not stated)	inactive
COc1ccc(C#Cc2ccc(C(=O)N3CCCC(O)(CCC4OCCCO4)C3)cc2)cc1 (configuration not stated)	inactive
COc1ccc(C#Cc2ccc(C(=O)N3CCCC(O)(c4ccncc4)C3)cc2)cc1 (configuration not stated)	inactive
COc1ccc(C#Cc2ccc(C(=O)N3CCCC(O)(c4ccc(F)cc4)C3)cc2)cc1 (configuration not stated)	inactive
COc1ccc(C#Cc2ccc(C(=O)N3CCCC(O)(c4cccc(OC)c4)C3)cc2)cc1 (configuration not stated)	inactive
COc1cccc(COc2ccc(C(=O)N3CC(O)C3)cc2)c1	inactive
COc1ccc(C#Cc2ccc(C(=O)N3CCCC(O)(c4ccc(Cl)cc4)C3)cc2)cc1 (configuration not stated)	inactive
O=C(c1ccc2cc(-c3cccc(-c4ccccc4)c3)ccc2c1)N1CCCC(CO)C1 (configuration not stated)	inactive
COc1ccc(C#Cc2ccc(C(=O)N3CCCC(O)(c4cccc(F)c4)C3)cc2)cc1 (configuration not stated)	inactive
COc1ccc(C#Cc2ccc(C(=O)N[C@@H]3CCCNC3)cc2)cc1	inactive
COc1ccc(C#Cc2ccc(C(=O)N3CCCC(O)(c4ccc5ccccc5c4)C3)cc2)cc1 (configuration not stated)	inactive
COc1ccc(C#Cc2ccc(C(=O)N3CCCC(O)(c4ccccc4OC)C3)cc2)cc1 (configuration not stated)	inactive
